Where “and” joins values, the source holds several entries; their conditions need not be identical. Identical values can stand only once. The source holds several records for some structures; these can differ, active in one and inactive in another. Calls of active or inactive are those of the source. How the source made its calls: active means hit-call score of the fitted dose curve at least 0.9, where 1 is the maximum; inactive means score below 0.9.
How the values were obtained:
[1] = ATG_CRE_CIS: Attagene CIS-FACTORIAL HepG2 Assay for human cAMP Responsive Element (CRE) binding protein 3 (AID 2282926); details: HepG2 CRE cis-reporter, Attagene multiplexed mRNA; actives raise or lower the signal
Procedure, shortened: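 Capillary electrophoresis of 6-FAM-labelled, HpaI-digested PCR products quantified reporter transcripts. These came from HepG2 transiently transfected with cis-element reporters and exposed to test chemicals for 24 hours, with DMSO defining baseline activity.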

[2] = molecular target: CCAAT/enhancer-binding protein beta (Homo sapiens) (UniProt P17676); test: ATG_C_EBP_CIS: Attagene CIS-FACTORIAL HepG2 Assay for human CCAAT/Enhancer Binding Protein (C/EBP) beta (AID 2282927); details: HepG2 Attagene cis-factorial transcription factor reporter; actives raise or lower the signal
Chain of CCAAT/enhancer-binding protein beta (Homo sapiens) (P17676 whole entry, looked up, the tested form may be a part): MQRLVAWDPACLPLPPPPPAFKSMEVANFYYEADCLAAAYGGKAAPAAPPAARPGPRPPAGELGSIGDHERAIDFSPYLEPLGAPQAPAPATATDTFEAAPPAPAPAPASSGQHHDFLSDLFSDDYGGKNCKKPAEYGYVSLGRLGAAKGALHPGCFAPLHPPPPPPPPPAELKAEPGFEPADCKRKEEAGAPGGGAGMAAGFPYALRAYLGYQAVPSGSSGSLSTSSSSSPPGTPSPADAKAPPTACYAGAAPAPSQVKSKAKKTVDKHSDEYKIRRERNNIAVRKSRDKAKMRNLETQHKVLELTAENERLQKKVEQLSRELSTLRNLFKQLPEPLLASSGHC
Procedure, shortened: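 Endogenous C/EBPb-driven reporter transcripts measured in transfected human HepG2 cells at 24 h via RT-PCR and capillary electrophoresis of labelled fragments. Activity fitted in both directions relative to DMSO baseline.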

[3] = ATG_CMV_CIS: Attagene CIS-FACTORIAL HepG2 Assay for human CMV (Internal Marker) (AID 2282928); details: HepG2 CMV promoter reporter, transcription factor profiling; actives raise or lower the signal;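 further: endpoint acts as a background internal control marker rather than a target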
Procedure, shortened: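 Bidirectional fits against DMSO are applied to reporter mRNA, read by RT-PCR with capillary electrophoresis, from HepG2 cells exposed 24 h. The endpoint serves as an internal CMV background marker within the cis-factorial reporter panel.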

[4] = ATG_DR4_LXR_CIS: Attagene CIS-FACTORIAL HepG2 Assay for human Liver X Receptor (LXR), DR4 submotif (AID 2282929); details: HepG2 Attagene DR4 cis-reporter, mRNA transcription; actives raise or lower the signal
Procedure, shortened: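 The endpoint is DR4-element-driven reporter transcripts after 24 h chemical exposure of transfected HepG2 cells. These were measured via RT-PCR and capillary electrophoresis, and gain or loss of signal was fitted relative to DMSO controls.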

[5] = molecular target: Aryl hydrocarbon receptor (Homo sapiens) (UniProt P35869); test: ATG_Ahr_CIS: Attagene CIS-FACTORIAL HepG2 Assay for human Aryl Hydrocarbon Receptor (Ahr) (AID 2282930); details: HepG2 AhR cis-factorial reporter transcription; actives raise or lower the signal
Chain of Aryl hydrocarbon receptor (Homo sapiens) (P35869 whole entry, looked up): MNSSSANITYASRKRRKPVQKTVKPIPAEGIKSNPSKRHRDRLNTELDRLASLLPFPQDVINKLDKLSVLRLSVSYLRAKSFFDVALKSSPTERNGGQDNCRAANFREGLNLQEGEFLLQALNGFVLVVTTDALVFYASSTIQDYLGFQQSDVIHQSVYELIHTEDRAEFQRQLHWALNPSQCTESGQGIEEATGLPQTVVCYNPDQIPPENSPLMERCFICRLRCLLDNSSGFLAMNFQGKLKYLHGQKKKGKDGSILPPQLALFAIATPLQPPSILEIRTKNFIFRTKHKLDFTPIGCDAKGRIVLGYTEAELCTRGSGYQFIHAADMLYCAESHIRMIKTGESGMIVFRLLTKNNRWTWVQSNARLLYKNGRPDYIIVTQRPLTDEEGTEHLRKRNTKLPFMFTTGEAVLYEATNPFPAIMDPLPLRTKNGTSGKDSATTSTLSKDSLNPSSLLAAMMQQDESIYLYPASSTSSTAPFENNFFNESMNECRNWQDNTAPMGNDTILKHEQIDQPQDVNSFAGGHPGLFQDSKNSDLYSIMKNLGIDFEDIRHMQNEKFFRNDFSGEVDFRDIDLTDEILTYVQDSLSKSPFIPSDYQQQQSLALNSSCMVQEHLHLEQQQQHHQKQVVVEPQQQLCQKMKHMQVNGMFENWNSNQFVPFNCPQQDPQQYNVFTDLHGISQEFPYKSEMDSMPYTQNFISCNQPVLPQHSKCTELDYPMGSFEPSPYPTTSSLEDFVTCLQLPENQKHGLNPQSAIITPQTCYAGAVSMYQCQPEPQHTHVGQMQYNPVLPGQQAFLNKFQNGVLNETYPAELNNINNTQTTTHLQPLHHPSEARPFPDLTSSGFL
Procedure, shortened: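 Reporter mRNA levels, quantified by RT-PCR and fluorescent capillary electrophoresis, reflect endogenous AhR transcriptional activity in HepG2 cells carrying transfected cis-promoter reporter constructs. Readout at 24 h post-dose; gain or loss fitted against DMSO baseline.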

[6] = ATG_AP_1_CIS: Attagene CIS-FACTORIAL HepG2 Assay for human Activator Protein 1 (AP-1) (AID 2282931); details: HepG2 Attagene cis-factorial AP-1 reporter mRNA; actives raise or lower the signal
Procedure, shortened: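 Readout is reporter transcript level from endogenous transcription factor activity, quantified by RT-PCR with fluorescent primer extension and capillary electrophoresis. Transiently transfected HepG2 cells, 24 h exposure. Curves fitted both directions versus DMSO.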

[7] = ATG_AP_2_CIS: Attagene CIS-FACTORIAL HepG2 Assay for human Activator Protein 2 (AP-2) (AID 2282932); details: HepG2 AP-2 cis-reporter, Attagene transcription factor profiling; actives raise or lower the signal
Procedure, shortened: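 Transiently transfected HepG2 cells are exposed to chemical for 24 h. Reporter transcripts are then measured as fluorescence following RT-PCR and capillary separation, and gain- or loss-of-signal is fitted relative to DMSO.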

[8] = ATG_BRE_CIS: Attagene CIS-FACTORIAL HepG2 Assay for human Bone Morphogenetic Protein (BMP) Response Element (BRE) (AID 2282933); details: HepG2 BMP response element reporter, Attagene transcription factor profiling; actives raise or lower the signal
Procedure, shortened: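 Endogenous transcription factor activity read in transiently transfected HepG2 cells after 24 h chemical exposure. Bidirectional curve fitting against DMSO; readout is reporter transcript level by RT-PCR with capillary electrophoresis of labelled products.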

[9] = molecular target: Transcription factor E2F1 (Homo sapiens) (UniProt Q01094); test: ATG_E2F_CIS: Attagene CIS-FACTORIAL HepG2 Assay for human E2F Transcription Factor 1 (AID 2282935); details: HepG2 Attagene cis-reporter, E2F reporter RNA transcripts; actives raise or lower the signal
Chain of Transcription factor E2F1 (Homo sapiens) (Q01094 whole entry, looked up): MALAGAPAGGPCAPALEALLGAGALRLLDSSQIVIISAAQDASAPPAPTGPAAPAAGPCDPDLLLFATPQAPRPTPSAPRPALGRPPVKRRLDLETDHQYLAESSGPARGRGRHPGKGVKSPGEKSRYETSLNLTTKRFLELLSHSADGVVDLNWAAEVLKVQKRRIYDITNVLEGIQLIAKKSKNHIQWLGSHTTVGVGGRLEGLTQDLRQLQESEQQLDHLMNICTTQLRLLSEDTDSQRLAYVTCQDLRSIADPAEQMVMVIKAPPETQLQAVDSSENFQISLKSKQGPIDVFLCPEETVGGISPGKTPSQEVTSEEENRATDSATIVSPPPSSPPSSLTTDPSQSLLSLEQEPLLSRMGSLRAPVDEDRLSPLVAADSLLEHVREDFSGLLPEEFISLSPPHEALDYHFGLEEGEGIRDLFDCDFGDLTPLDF
Procedure, shortened: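 Fluorescent RT-PCR products, digested with HpaI for 2 h at 37 C, are separated by capillary electrophoresis. Source RNA comes from transfected HepG2 cultures treated for 24 h.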

[10] = molecular target: Retinoic acid receptor alpha (Homo sapiens) (UniProt P10276); test: ATG_DR5_RAR_CIS: Attagene CIS-FACTORIAL HepG2 Assay for human Retinoic Acid Receptor Alpha (RARE), DR5 submotif (AID 2282934); details: HepG2 Attagene cis-factorial RARE DR5 reporter, mRNA; actives raise or lower the signal;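 on AC50: reporter responds to endogenous RAR alpha beta and gamma in HepG2 not RARA alone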
Chain of Retinoic acid receptor alpha (Homo sapiens) (P10276 whole entry, looked up): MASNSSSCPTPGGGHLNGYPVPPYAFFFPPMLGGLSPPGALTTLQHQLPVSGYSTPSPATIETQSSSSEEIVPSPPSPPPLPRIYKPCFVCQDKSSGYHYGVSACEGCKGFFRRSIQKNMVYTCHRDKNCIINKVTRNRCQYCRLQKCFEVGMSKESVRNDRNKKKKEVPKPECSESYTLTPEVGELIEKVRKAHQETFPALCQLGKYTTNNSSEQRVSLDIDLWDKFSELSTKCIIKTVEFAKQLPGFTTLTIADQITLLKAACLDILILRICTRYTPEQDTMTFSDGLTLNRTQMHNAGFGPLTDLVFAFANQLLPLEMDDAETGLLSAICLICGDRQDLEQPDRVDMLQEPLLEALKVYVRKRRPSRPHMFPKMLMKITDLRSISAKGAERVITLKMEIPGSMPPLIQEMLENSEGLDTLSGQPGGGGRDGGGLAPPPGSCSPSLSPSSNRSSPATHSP
Procedure, shortened: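 Reporter transcripts from a DR5-regulated unit, measured via RT-PCR plus capillary electrophoresis, reflect endogenous RAR activity in transiently transfected human HepG2 liver cells. Exposure lasted 24 h; gain or loss of signal scored against DMSO.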

Measured: AC50

CO[C@@H]1[C@H](OC(=O)NC(=O)CCl)CC[C@]2(CO2)[C@H]1[C@@]1(C)O[C@@H]1CC=C(C)C
active: [4] 10.2 µM
not listed: [10]
inactive: all other assays above

CN(C)c1ccc(C(=O)c2ccc(N(C)C)cc2)cc1
active: [5] 65.5 µM
not listed: [8]
inactive: all other assays above

Nc1ccc(Cc2ccc(N)cc2)cc1
not listed: [8] | [10]
inactive: all other assays above

Cc1cc(N=Nc2ccccc2C)ccc1N
active: [5] 2.99 µM | [8] 33.4 µM
not listed: [10]
inactive: all other assays above

CC(C)(C)C(O)(CCc1ccc(Cl)cc1)Cn1cncn1 (centres undefined)
inactive: [1] | [2] | [7] | [9]
active: [3] 122 µM | [4] 152 µM | [5] 52.3 µM | [6] 140 µM | [8] 147 µM

Cn1cc(-c2ccccc2)c(=O)c(-c2cccc(C(F)(F)F)c2)c1
active: [1] 79.1 µM | [2] 66.9 µM | [4] 73.7 µM | [5] 69.1 µM | [10] 15.3 µM
inactive: all other assays above

Nc1ccc(N=Nc2ccccc2)cc1
active: [5] 25.4 µM | [7] 169 µM
not listed: [8] | [10]
inactive: all other assays above

O=[N+]([O-])C(Br)(CO)CO
active: [1] 170 µM | [2] 156 µM | [6] 25.2 µM
not listed: [8] | [10]
inactive: all other assays above

C1=Cc2cccc3cccc1c23
not listed: [8]
inactive: all other assays above

C[C@]12C=CC3=C4CCC(=O)C=C4CC[C@H]3[C@@H]1CC[C@@H]2O
active: [1] 68.8 µM | [3] 28.3 µM | [4] 19.8 µM | [5] 19.8 µM and 35.7 µM | [7] 19.8 µM and 26.5 µM and 7.78 µM
inactive: [1] | [3] | [4] | [5] | [6] | [7] | [8] | [9]

CCCCCCCCn1sccc1=O
active: [1] 14.4 µM | [3] 19.1 µM | [8] 11.6 µM
not listed: [10]
inactive: all other assays above

CCCCCOC(=O)c1ccccc1C(=O)OCCCCC
active: [4] 150 µM | [6] 77.2 µM
not listed: [10]
inactive: all other assays above

N#CC(Br)(Br)C(N)=O
active: [5] 55.2 µM
inactive: all other assays above

OCCCl
not listed: [10]
inactive: all other assays above

COC(=O)Nc1nc2ccccc2[nH]1
active: [5] 13.3 µM
inactive: all other assays above

O=C1CCCO1
not listed: [10]
inactive: all other assays above

OCCOCCO
active: [6] 0.00963 µM
not listed: [8] | [10]
inactive: all other assays above

COc1cc(C=O)cc2c1[C@H](COC(N)=O)[C@]1(OC(C)=O)ON2C[C@H]2[C@@H]1N2C(C)=O
active: [1] 33.4 µM | [2] 61 µM | [4] 0.0512 µM | [5] 0.314 µM | [6] 61.4 µM | [7] 33.4 µM | [9] 61.5 µM
inactive: [3] | [8]

C[N+](C)(C)CC1CO1 (centres undefined)
not listed: [8] | [10]
inactive: all other assays above

CCCCC(CC)COC(=O)c1ccc(C(=O)OCC(CC)CCCC)c(C(=O)OCC(CC)CCCC)c1 (centres undefined)
inactive: all assays above

CCC12COCN1COC2
not listed: [10]
inactive: all other assays above

CS(=O)(=O)NC(=O)c1cc(Oc2ccc(C(F)(F)F)cc2Cl)ccc1[N+](=O)[O-]
inactive: all assays above

CCCCCCCCOC(=O)c1ccc(C(=O)OCCCCCCCC)c(C(=O)OCCCCCCCC)c1
not listed: [8]
inactive: all other assays above

CN(C)C(=O)Nc1ccc(Cl)cc1
active: [5] 58.5 µM
not listed: [8] | [10]
inactive: all other assays above

Nc1cc(Cl)cc(C(=O)O)c1Cl
active: [5] 58 µM
not listed: [10]
inactive: all other assays above

ClC1=C(Cl)[C@]2(Cl)[C@H]3[C@H]([C@@H]4C=C[C@H]3C4)[C@@]1(Cl)C2(Cl)Cl
active: [3] 45.6 µM | [4] 25.9 µM | [6] 46.9 µM
not listed: [10]
inactive: all other assays above

CCNS(=O)(=O)C(F)(F)C(F)(F)C(F)(F)C(F)(F)C(F)(F)C(F)(F)C(F)(F)C(F)(F)F
active: [1] 45.3 µM and 16.1 µM and 15.7 µM | [6] 29.9 µM and 75.2 µM
inactive: [2] | [3] | [4] | [5] | [6] | [7] | [9]

CC(C)(C)OOC(=O)c1ccccc1
active: [3] 74.8 µM | [6] 130 µM | [9] 158 µM
not listed: [8] | [10]
inactive: all other assays above

Nc1ccc(Oc2ccc(N)cc2)cc1
not listed: [2] | [10]
inactive: all other assays above

Cc1ccc(N=C=O)cc1N=C=O
not listed: [8] | [10]
inactive: all other assays above

CCCCOC(=O)c1ccccc1C(=O)OCc1ccccc1
not listed: [2] | [10]
inactive: all other assays above

Clc1ccc(Cl)c(Cl)c1
active: [5] 77.8 µM
not listed: [2] | [10]
inactive: all other assays above

C=CCc1ccc2c(c1)OCO2
not listed: [5]
inactive: all other assays above

CN(C)c1ccccc1
not listed: [5] | [10]
inactive: all other assays above

CC(C)(O)c1cnn2c(-c3ccc(F)c(-c4c(F)cccc4C#N)c3)cnc2n1
active: [1] 40 µM | [4] 27.5 µM | [6] 67.1 µM
not listed: [8] | [10]
inactive: all other assays above

[As]#[In]
active: [5] 65 µM
not listed: [8] | [10]
inactive: all other assays above

ClCCOCCCl
not listed: [2] | [10]
inactive: all other assays above

O=C(Oc1ccc(Br)cc1)N1CCN2CCC1CC2
not listed: [2]
inactive: all other assays above

O=C(O)C1C2CCC(O2)C1C(=O)O (centres undefined)
active: [1] 80.7 µM | [3] 77.8 µM | [6] 59 µM
not listed: [5] | [10]
inactive: all other assays above
